Measurements taken from the supplement of paper PMC10849652.
Of roughly 7,900 targets only a part is listed; those with a hit were picked by preference. About 0.6% of all pairs of compound and target were hits. Unmarked numbers belong to inactive results.

Key:
Test in all cases: log2 fold change, soluble protein after heating vs DMSO (PISA); higher = thermal stabilisation; K562 cells, 10 uM, 30 min; active = over 0.2 and 3.5 SD of the protein, either way, in both replicates (recomputed)
[1] = compound: CC[C@@H]1C(=O)N(C)c2cnc(Nc3ccc(C(=O)NC4CCN(C)CC4)cc3OC)nc2N1C1CCCC1
Method in brief: (§1)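 Soluble protein was defined as the supernatant after 21,000xg for 90 min. It came from K562 cells at 2×10^6 cells/mL given 10 μM compound for 30 min, heated in aliquots for 3 min across 48°C-58°C, pooled, and extracted in PBS with 0.5% NP-40 at 4°C, and was quantified by TMTpro 16plex LC-MS/MS with equalised channel sums. Thermal stability against control samples, from duplicates, is reported as log2 fold change.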

[2] = compound: CC[C@@H]1C(=O)N(C)c2cnc(Nc3ccc(C(=O)N[C@H]4CC[C@H](N5CCN(CC6CC6)CC5)CC4)cc3OC)nc2N1C(C)C [volasertib]
Method in brief: as §1

[3] = compound: CC[C@H](C)N1C=C(C2=C(C=C(C=C21)C3=CN=C(C=C3)N4CCNCC4)C(=O)NCC5=C(C=C(NC5=O)C)C)C
Method in brief: as §1

[4] = compound: CC[C@H](C)[C@@H](C(=O)N[C@@H]([C@@H](C)O)C(=O)N[C@@H](CC(C)C)C(=O)[C@]1(CO1)C)NC(=O)[C@H]([C@@H](C)CC)N(C)C(=O)C [epoxomicin]
Method in brief: as §1

[5] = compound: CCn1c(C(=O)N(C2CC2)C2CC2)cc2c3c(ncn3C)c(Nc3cc(C)n(C)n3)nc21
Method in brief: as §1

[6] = compound: CCn1cc(-c2ccnc3[nH]c(-c4cccc(CN(C)C)c4)cc23)c(-c2ccc(NC(=O)N(C)C)cc2)n1
Method in brief: as §1

[7] = compound: CN(C)CC(=O)Nc1ccc2[nH]c(=O)c3ccccc3c2c1
Method in brief: as §1

[8] = compound: CN(CCOC1=CC=C(C=C1)C[C@H]2C(=O)NC(=O)S2)C3=CC=CC=N3 (racemic) [rosiglitazone]
Method in brief: as §1

[9] = compound: CN1C2=C(C3=C1C(=O)N(N=C3)CC4=CC(=CC=C4)N)SC(=C2)S(=O)C
Method in brief: as §1

[10] = compound: CN1CCC(CNc2ccc3ncc(-c4cccc(OC(F)(F)F)c4)n3n2)CC1
Method in brief: as §1

[11] = compound: CN1CCN(CCOc2cc(OC3CCOCC3)c3c(Nc4c(Cl)ccc5c4OCO5)ncnc3c2)CC1 [saracatinib]
Method in brief: as §1

[12] = compound: CN1CCN(c2nc(C3=C(c4c[nH]c5ccccc45)C(=O)NC3=O)c3ccccc3n2)CC1 [sotrastaurin]
Method in brief: as §1

[13] = compound: CN1CC[C@H](c2c(O)cc(O)c3c(=O)cc(-c4ccccc4Cl)oc23)[C@H](O)C1 [alvocidib]
Method in brief: as §1

[14] = compound: CN1CCc2c(c3ccccc3n2Cc2ccc(C(=O)NO)cc2)C1 [Tubastatin A]
Method in brief: as §1

[15] = compound: CNC(=O)C1=CC=CC=C1NC2=NC(=NC=C2Cl)NC3=C(C=C(C=C3)N4CCOCC4)OC
Method in brief: as §1

[16] = compound: CNC(=O)c1ccc(Nc2ncc(C(F)(F)F)c(NCc3nccnc3N(C)S(C)(=O)=O)n2)cc1 [defactinib]
Method in brief: as §1

[17] = compound: CNCc1ccc(-c2[nH]c3cc(F)cc4c3c2CCNC4=O)cc1 [rucaparib]
Method in brief: as §1

[18] = compound: CNc1nc(-c2ccc3c(N)n[nH]c3c2)cc(N2C[C@@H](C(=O)NC3CCCCC3)CC[C@H]2C)n1
Method in brief: as §1

[19] = compound: COC(=O)N[C@@H](C)CNc1nccc(-c2cn(C(C)C)nc2-c2cc(Cl)cc(NS(C)(=O)=O)c2F)n1 [encorafenib]
Method in brief: as §1

[20] = compound: COC(=O)[C@H](CCSC)NC(=O)C1=C(C=C(C=C1)NC[C@H](CS)N)C2=CC=CC=C2
Method in brief: as §1

Sequence of UniProt Q7L014 (Q7L014 whole entry, looked up): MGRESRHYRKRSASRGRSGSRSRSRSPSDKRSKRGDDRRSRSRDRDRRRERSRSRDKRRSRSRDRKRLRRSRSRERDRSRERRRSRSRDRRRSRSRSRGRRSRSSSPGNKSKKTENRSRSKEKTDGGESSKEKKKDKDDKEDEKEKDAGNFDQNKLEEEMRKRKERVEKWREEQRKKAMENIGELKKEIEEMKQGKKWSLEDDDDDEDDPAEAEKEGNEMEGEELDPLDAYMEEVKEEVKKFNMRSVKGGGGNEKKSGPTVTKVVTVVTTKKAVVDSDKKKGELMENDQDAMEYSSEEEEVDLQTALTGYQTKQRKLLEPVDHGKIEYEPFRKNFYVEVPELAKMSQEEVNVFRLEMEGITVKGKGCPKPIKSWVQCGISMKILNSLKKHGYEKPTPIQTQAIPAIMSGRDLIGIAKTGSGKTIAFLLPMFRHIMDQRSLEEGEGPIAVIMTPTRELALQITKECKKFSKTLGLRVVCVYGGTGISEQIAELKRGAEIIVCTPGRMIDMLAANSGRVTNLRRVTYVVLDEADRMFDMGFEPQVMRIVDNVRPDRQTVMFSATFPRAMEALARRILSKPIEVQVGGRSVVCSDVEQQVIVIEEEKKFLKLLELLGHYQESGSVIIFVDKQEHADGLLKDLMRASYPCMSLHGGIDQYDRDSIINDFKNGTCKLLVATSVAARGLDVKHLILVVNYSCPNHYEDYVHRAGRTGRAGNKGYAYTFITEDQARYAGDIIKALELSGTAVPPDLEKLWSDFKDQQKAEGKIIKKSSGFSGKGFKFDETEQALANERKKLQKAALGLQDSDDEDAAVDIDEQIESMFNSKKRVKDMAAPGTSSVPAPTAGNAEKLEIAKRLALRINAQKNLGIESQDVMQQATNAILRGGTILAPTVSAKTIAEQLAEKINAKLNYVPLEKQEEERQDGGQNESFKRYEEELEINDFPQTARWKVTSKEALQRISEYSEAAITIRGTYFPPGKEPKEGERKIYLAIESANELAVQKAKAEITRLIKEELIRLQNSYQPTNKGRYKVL
Sequence of UniProt Q9NXF7 (Q9NXF7 whole entry, looked up): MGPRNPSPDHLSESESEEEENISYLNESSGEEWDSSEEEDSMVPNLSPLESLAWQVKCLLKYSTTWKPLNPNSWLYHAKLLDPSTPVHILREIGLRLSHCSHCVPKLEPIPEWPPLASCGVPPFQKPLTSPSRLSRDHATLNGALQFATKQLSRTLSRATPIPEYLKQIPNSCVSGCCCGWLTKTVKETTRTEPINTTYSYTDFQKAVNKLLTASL
Sequence of UniProt Q6V1X1 (Q6V1X1 whole entry, looked up): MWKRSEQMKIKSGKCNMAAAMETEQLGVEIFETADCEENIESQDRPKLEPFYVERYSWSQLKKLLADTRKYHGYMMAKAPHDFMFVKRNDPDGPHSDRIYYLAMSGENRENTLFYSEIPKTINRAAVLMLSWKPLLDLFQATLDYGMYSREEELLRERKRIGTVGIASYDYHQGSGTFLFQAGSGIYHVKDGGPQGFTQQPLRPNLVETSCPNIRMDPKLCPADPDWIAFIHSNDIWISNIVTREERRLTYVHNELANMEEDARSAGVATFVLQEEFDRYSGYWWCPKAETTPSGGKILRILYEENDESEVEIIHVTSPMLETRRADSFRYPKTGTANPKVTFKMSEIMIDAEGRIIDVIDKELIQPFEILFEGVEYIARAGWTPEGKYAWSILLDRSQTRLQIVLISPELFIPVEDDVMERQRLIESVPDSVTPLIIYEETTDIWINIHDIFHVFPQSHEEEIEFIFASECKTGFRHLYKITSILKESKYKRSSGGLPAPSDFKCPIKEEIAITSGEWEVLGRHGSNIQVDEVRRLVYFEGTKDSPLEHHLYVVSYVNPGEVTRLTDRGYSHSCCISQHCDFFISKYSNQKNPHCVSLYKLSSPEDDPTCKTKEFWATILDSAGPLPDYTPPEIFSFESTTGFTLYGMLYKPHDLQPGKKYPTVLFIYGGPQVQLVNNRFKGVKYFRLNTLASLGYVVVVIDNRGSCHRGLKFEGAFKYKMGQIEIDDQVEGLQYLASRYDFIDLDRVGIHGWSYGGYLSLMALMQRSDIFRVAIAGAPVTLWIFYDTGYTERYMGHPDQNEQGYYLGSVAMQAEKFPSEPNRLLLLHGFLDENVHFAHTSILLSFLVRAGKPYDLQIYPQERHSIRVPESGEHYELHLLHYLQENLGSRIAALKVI
Sequence of UniProt Q5QJE6 (Q5QJE6 whole entry, looked up): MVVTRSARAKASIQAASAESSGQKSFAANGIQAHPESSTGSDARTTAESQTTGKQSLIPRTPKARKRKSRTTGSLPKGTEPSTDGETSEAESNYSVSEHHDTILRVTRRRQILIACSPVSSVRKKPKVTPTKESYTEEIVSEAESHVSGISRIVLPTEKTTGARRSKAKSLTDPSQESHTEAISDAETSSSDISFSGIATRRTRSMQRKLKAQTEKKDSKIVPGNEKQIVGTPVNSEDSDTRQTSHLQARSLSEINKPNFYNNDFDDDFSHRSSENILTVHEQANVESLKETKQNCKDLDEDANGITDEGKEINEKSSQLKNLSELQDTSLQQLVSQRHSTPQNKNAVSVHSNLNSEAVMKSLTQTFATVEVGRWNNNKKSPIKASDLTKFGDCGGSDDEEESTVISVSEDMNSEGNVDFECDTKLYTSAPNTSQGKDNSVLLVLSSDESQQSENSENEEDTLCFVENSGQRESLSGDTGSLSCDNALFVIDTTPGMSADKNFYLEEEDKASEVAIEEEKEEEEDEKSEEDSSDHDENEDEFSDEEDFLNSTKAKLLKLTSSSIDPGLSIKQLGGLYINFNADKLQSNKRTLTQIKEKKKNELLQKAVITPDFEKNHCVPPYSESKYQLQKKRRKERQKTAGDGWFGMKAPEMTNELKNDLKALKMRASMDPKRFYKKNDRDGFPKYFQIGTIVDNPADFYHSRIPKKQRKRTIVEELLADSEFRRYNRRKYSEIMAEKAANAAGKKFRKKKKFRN
Sequence of UniProt P53634 (P53634 whole entry, looked up): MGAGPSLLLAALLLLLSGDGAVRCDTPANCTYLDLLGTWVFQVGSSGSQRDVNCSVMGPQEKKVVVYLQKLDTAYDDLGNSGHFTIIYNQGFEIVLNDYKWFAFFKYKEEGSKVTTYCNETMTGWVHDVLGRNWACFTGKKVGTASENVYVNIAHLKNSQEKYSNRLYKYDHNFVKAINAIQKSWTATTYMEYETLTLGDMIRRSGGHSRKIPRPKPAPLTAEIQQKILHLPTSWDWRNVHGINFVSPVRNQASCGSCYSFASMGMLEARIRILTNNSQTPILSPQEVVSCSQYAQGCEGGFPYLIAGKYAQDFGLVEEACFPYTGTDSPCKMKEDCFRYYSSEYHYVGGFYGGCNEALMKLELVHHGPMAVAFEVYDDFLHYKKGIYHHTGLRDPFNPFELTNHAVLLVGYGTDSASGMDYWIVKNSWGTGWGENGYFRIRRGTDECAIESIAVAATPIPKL
Sequence of UniProt Q0VG06 (Q0VG06 whole entry, looked up): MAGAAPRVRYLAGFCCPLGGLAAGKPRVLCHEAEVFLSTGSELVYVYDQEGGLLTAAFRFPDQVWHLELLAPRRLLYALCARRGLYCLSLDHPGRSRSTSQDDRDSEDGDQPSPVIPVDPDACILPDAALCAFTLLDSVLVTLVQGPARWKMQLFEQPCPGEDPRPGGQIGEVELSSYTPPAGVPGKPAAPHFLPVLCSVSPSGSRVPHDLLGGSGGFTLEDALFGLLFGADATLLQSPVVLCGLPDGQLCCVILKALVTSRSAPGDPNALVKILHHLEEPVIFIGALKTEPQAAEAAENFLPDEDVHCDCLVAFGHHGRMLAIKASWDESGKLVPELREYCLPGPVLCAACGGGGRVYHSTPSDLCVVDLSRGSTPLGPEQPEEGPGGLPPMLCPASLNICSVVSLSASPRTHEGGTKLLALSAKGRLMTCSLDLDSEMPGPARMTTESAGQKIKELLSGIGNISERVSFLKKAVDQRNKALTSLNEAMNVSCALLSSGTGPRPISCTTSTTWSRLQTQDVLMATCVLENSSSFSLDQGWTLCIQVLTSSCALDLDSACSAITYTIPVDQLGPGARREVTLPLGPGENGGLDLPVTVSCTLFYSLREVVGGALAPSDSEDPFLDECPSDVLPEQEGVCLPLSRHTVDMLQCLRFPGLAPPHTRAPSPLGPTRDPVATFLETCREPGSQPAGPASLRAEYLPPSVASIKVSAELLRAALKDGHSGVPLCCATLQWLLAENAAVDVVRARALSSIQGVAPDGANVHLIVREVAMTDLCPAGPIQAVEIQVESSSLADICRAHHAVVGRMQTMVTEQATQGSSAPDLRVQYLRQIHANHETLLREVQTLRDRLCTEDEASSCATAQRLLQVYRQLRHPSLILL
Sequence of UniProt Q96CS3 (Q96CS3 whole entry, looked up): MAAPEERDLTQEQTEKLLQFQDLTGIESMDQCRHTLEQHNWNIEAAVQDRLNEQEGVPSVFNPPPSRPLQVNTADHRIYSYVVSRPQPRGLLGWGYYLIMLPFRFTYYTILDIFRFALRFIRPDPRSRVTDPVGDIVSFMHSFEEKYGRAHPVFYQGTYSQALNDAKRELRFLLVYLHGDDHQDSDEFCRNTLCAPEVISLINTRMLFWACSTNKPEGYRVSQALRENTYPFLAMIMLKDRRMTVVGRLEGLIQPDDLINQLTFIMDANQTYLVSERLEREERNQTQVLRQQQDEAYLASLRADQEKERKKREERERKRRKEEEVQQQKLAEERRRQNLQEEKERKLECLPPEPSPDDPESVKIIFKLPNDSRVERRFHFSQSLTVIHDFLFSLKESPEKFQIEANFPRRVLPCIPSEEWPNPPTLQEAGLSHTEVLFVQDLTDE
Sequence of UniProt O75911 (O75911 whole entry, looked up): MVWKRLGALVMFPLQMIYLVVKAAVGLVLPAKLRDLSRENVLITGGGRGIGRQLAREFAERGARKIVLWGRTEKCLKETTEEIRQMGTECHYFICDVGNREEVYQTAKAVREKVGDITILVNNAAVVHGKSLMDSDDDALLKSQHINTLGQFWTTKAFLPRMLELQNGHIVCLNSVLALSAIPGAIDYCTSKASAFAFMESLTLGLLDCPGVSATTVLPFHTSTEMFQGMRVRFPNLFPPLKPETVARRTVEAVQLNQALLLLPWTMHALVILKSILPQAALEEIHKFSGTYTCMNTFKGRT

Target | log2 fold change [1] | log2 fold change [2] | log2 fold change [3] | log2 fold change [4] | log2 fold change [5] | log2 fold change [6] | log2 fold change [7] | log2 fold change [8] | log2 fold change [9] | log2 fold change [10] | log2 fold change [11] | log2 fold change [12] | log2 fold change [13] | log2 fold change [14] | log2 fold change [15] | log2 fold change [16] | log2 fold change [17] | log2 fold change [18] | log2 fold change [19] | log2 fold change [20]
DDX46 (UniProt Q7L014) | -0.259 | -0.275 | 0.087 | 0.192 | -0.211 | -0.129 | 0.133 | 0.106 | -0.066 | 0.087 | 0 | -0.197 | -0.157 | 0.101 | 0.054 | -0.296 | -0.125 | 0.028 | 0.05 | -0.085
CTSC (UniProt P53634) | -0.419 (active) | -0.946 (active) | -0.034 | 0.023 | 0.015 | -0.032 | 0.146 | -0.047 | -0.015 | -0.433 (active) | 0.03 | 0.046 | 0.074 | -0.015 | 0.052 | 0.035 | 0.031 | -0.005 | -0.082 | 0.007
DPP8 (UniProt Q6V1X1) | 0.143 | 0.007 | -0.025 | -0.045 | 0.019 | 0.002 | -0.057 | 0.02 | -0.047 | -0.106 | -0.002 | 0.175 | 0.024 | 0.003 | -0.044 | 0.082 | -0.572 (active) | -0.021 | 0.026 | 0.058
EEF1AKNMT (UniProt Q8N6R0) | -0.082 | -0.564 (active) | 0.111 | 0.012 | -0.038 | 0.134 | 0.092 | 0.022 | 0.075 | -0.095 | -0.063 | -0.174 | -0.039 | -0.004 | 0.063 | -0.068 | 0.115 | 0.059 | 0.095 | -0.182
DLD (UniProt P09622) | 0.043 | 0.143 | -0.028 | -0.015 | 0.049 | -0.007 | -0.012 | -0.008 | -0.035 | -0.118 | 0.055 | 0.015 | 0.026 | -0.029 | 0.008 | 0.01 | -0.041 | -0.023 | -0.011 | 0.047
FAAP100 (UniProt Q0VG06) | -0.01 | 0.149 | -0.02 | 0.139 | -0.05 | -0.093 | 0.061 | 0.006 | -0.02 | 0.124 | 0.044 | -0.014 | -0.035 | 0.028 | -0.178 | -0.044 | 0.009 | -0.067 | -0.04 | -0.097
FADS1, A0A0A0MR51 | 0.022 | -0.148 | 0.036 | 0.024 | 0.002 | -0.002 | -0.007 | 0.017 | -0.119 | -0.041 | 0.013 | -0.061 | -0.086 | 0.15 | 0.112 | -0.022 | 0.005 | 0.027 | 0.004 | 0
FAM160B1 (UniProt Q5W0V3) | -0.007 | -0.043 | 0.07 | 0 | 0.027 | -0.057 | -0.052 | 0.009 | -0.056 | -0.254 | -0.003 | -0.071 | -0.138 | 0 | -0.011 | -0.01 | -0.036 | -0.007 | -0.015 | 0.072
DHRS3 (UniProt O75911) | 0.134 | 0.02 | 0.02 | -0.002 | 0.001 | 0.001 | -0.054 | -0.013 | -0.062 | 0.056 | -0.022 | -0.008 | 0.001 | -0.042 | 0.044 | 0.077 | -0.04 | -0.016 | 0.004 | 0.027
DNTTIP2 (UniProt Q5QJE6) | 0.047 | -0.002 | 0.031 | -0.144 | 0.015 | 0.09 | -0.028 | -0.088 | 0.226 | -0.028 | -0.038 | -0.104 | -0.007 | 0.145 | 0.011 | -0.131 | 0.171 | 0.03 | 0.067 | 0.121
DPYSL2 (UniProt Q16555) | 0.055 | -0.037 | 0.014 | 0.129 | -0.071 | -0.073 | 0.11 | 0.039 | -0.058 | -0.067 | 0.127 | 0.062 | -0.089 | -0.003 | -0.066 | 0.02 | 0.015 | -0.032 | -0.054 | -0.009
DCAF16 (UniProt Q9NXF7) | -0.164 | -0.532 (active) | 0.06 | 0.032 | -0.026 | -0.205 | 0.073 | 0.055 | -0.052 | 0.03 | -0.052 | -0.036 | -0.082 | -0.006 | 0.084 | -0.054 | 0.033 | -0.05 | 0.004 | -0.041
EXOC2 (UniProt Q96KP1) | -0.13 | -0.463 | -0.041 | 0 | -0.089 | 0.044 | 0.058 | 0.01 | 0.123 | -0.386 (active) | -0.058 | -0.214 | -0.01 | 0.044 | 0.064 | -0.096 | 0.136 | -0.004 | 0.126 | -0.085
DYNC1LI2 (UniProt O43237) | 0.324 | -0.021 | -0.181 | -0.072 | -0.085 | -0.041 | 0.024 | 0.052 | -0.007 | 0.101 | -0.001 | -0.079 | 0.258 | 0.033 | 0.028 | -0.039 | 0.42 | 0.003 | 0.212 | 0.016
FAF2 (UniProt Q96CS3) | -0.095 | -0.322 (active) | 0.002 | -0.046 | 0.006 | 0.018 | 0.037 | 0.029 | 0.016 | -0.069 | -0.084 | -0.048 | -0.053 | -0.008 | 0.021 | -0.011 | 0.015 | 0.021 | 0.036 | 0
